Hits are enriched below; roughly 3.4% of the tested compounds scored in any of these assays.
FBW7 activator – human FBW7 E3 ligase activation, primary screen; Q969H0; AlphaScreen FBW7–phospho-cyclin E peptide binding, activator screen; normalized activity (activation), % at 26.1 µM; 650,000 compounds, 0.13% hits; AID 1259310; in the data active = normalized activity above about 1.9%;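 note: purified mutant Fbw7 with reduced substrate affinity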
TEAD-YAP inh – TEAD-YAP interaction inhibition; 640,000 compounds, 1.4% hits; HEK-TIYL cells, TEAD-Gal4/YAP UAS-luciferase luminescence; inhibition, % at 9.12 µM; in the data active = inhibition above about 32%;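 note: 0% = median of test compound wells and 100% = reference inhibitor wells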
GPR151 ag – human GPR151 activation. Q8TDV0. PathHunter beta-arrestin GPR151 cells, luminescence. activation, % at 11.2 µM. 650,000 compounds, 1% hits. AID 1508602; in the data active = activation above about 4.9%;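 note: 0% = median of compound wells and 100% = cells with positive control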
MITF inh – blocks human microphthalmia-associated transcription factor; AlphaScreen MITF homodimerization, bead proximity signal; inhibition, % at 2.6 µM; 650,000 compounds, 0.91% hits; in the data active = inhibition above about 50%;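 note: 0% = vehicle wells with protein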
GPR151 conf act – human GPR151 activation, confirmation screen; shares compounds with GPR151 ag; GPR151 PathHunter beta-arrestin cells, luminescence, 90 min; % of EA-reagent control over plate median; activation, % at 11.2 µM; 6,700 tested, under 10 active;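 active = mean percent activation across replicates above the confirmation screen cutoff of 4.91%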
GPR119 counter – counter-screen for GPR151 activators: effect on human GPR119 | GPR119 PathHunter beta-arrestin cells, luminescence, 90 min; 0 = compound-well median, 100 = enzyme-acceptor control | activation, % at 11.2 µM | shares compounds with GPR151 ag | 6,700 compounds, 0.3% hits;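 active = mean percent activation in the counterscreen above 29.09%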;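 note: counterscreen on off-target GPR119 to flag nonselective hits from the GPR151 activator screen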
Target sequence (Q8TDV5 whole entry, looked up): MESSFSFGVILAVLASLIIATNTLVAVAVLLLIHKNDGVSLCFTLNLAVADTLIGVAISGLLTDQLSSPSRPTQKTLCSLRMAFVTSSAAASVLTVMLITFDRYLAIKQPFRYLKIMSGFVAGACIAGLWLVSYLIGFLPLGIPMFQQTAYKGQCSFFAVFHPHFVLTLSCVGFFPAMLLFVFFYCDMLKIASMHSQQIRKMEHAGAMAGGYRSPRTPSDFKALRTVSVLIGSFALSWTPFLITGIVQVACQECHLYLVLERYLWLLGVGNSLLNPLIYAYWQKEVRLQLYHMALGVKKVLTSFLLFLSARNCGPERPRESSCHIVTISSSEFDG
* marks the source's active call; other numbers are inactive results; x = not tested or not shown.

SMILES	FBW7 activator	TEAD-YAP inh	GPR151 ag	MITF inh	GPR151 conf act	GPR119 counter
O=[N+]([O-])c1ccc(CN2CCC(O)CC2)cc1	0	-6	-1	18	x	x
COC(=O)c1cnc(NC2CCCC(C)C2C)c2ccccc12 (stereo unspecified)	0	-5	-2	4	x	x
COC(=O)c1cc([N+](=O)[O-])c(C(=O)OC)cc1Oc1ccc(Cl)cc1	0	-15	6.4*	5	0	-10
COc1ccc(/C=N/Nc2nc(OC)nc(N3CCOCC3)n2)cc1	0	-16	0	7	x	x
CCOC(=O)C(C#N)C(=O)c1ccc(N2C(=O)CCC2=O)cc1 (stereo unspecified)	1	14	6.6*	9	-1	-10
CCOc1ccc(NC(=O)CSc2nc3ccc(N4CCCCC4)cc3c(=O)n2Cc2ccccc2)cc1	0	9	7.7*	-1	0	8
COc1ccc(C(=O)Nc2ccc3c(c2)C(=O)N(C2CCCCC2)C3=O)cc1	0	-1	5.5*	0	0	28
Cc1ccc(NC(=O)CN(C)CC(=O)Nc2ccc(F)c(F)c2F)c(Cl)c1	0	-4	-1	5	x	x
Cc1cccn2c(CNCCc3cnn(C)c3)c(C(=O)N3CCCCC3)nc12	0	9	0	-9	x	x
CCC(=O)Nc1nn2c(CC(C)C)nnc2s1	0	6	5.0*	-13	0	-6
Nc1nc(SCC(=O)NCc2ccccc2)[nH]c(=O)c1-c1ccccc1	0	8	6.8*	3	0	0
COC(=O)C1=CN(Cc2ccc(OC)c(OC)c2)C=C(C(=O)OC)C1c1ccc(OCc2ccccc2)c(OC)c1	0	-19	1	-14	x	x
CCOc1cc(Cl)c(CNCCO)cc1OC	0	0	-1	-7	x	x
CC(C)(C)NS(=O)(=O)c1ccc(NC(=O)COc2ccc(Br)cc2)cc1	0	1	16*	4	1	14
CCn1c(C)cc(/C=C/c2oc3ccccc3[n+]2CC)c1C	0	-6	-2	19	x	x
Brc1ccc(SCCc2ccncc2)cc1	1	2	12*	22	-1	-14
Cc1cc(S(=O)(=O)N2CCN(c3ccccc3O)CC2)c(C)s1	0	0	1	22	x	x
CCn1nnc2c(N3CCC4(CC3)OCCO4)ncnc21	0	-37	0	-10	x	x
NC(=O)COc1ccc(NC(=O)c2cncc(Br)c2)cc1	0	-13	6.1*	-1	-1	-15
CCOC(=O)C1CCCCN1Cc1ccc(OC)c(C)c1OC (stereo unspecified)	0	0	0	42	x	x
Cc1cc([N+](=O)[O-])ccc1N=Cc1cccc(O)c1O	0	-3	1	-8	x	x
Cc1ccc(/C=C2\SC(N3CCOCC3)=NC2=O)cc1	0	-18	-1	15	x	x
Cc1ccc(C2=NNC(c3ccncc3)S2)cc1 (stereo unspecified)	0	-12	-1	8	x	x
O=C(NCCc1c[nH]c2ccccc12)C12CC3CC(CC(O)(C3)C1)C2	0	-11	7.6*	6	0	-1
COc1cccc(N2C(=O)CC(N3CCN(c4ccccn4)CC3)C2=O)c1 (stereo unspecified)	0	0	5.1*	3	0	-6
SMILES	FBW7 activator	TEAD-YAP inh	GPR151 ag	MITF inh	GPR151 conf act	GPR119 counter
COc1ccc(/C=C2\Oc3c(ccc(O)c3CN(C)C)C2=O)cc1	0	6	3	-4	x	x
O=c1c2c3c(sc2ncn1/N=C/c1ccc(O)c(O)c1O)CCCC3	0	-7	5.4*	58*	-1	-10
CCCCSc1nnc2c(n1)OC(c1ccc(OCC)c(OC)c1)Nc1ccccc1-2 (stereo unspecified)	0	-14	-1	9	x	x
COc1cccc(Nc2cc(N3CCCC3)c3noc4c3c2C(=O)c2ccccc2-4)c1	0	4	0	14	x	x
CCOc1ccc(/C(O)=C2/C(=O)C(=O)N(CCN(CC)CC)C2c2ccc(Cl)cc2)cc1C (stereo unspecified)	0	7	-1	1	x	x
NC(=O)/C(=C\c1cccc([N+](=O)[O-])c1)NC(=O)c1ccccc1	0	4	0	8	x	x
Cc1cccn2c(=O)c(/C=N/NC(N)=S)c(N3CCCC3)nc12	-1	3	-1	38	x	x
Brc1cccc(CNCc2ccncc2)c1	0	12	13*	4	1	-5
CCOc1ccc(-n2c(=S)sc3c(=O)n(-c4ccc(C)cc4)c(SCc4cc(C(C)=O)ccc4OC)nc32)cc1	0	1	0	-3	x	x
COc1ccc(OC)c2c1sc(=NC(=O)c1ccco1)n2C	0	-13	5.3*	-15	1	6
COc1cc(C(=O)N2CCCC2C(=O)O)cc(OC)c1OC (stereo unspecified)	-1	3	5.0*	22	0	8
COc1cc(NC(=O)c2cc(Br)ccc2Cl)ccc1N1CCCC1=O	0	9	5.0*	10	1	8
Cc1ccc(C(=O)Nc2ccc3nc(SC(C)C(=O)Nc4c(C)cc(C)cc4C)sc3c2)cc1 (stereo unspecified)	0	-17	1	1	x	x
O=C(NCCCN1CCCC1)c1cc2c(s1)-c1ccccc1SC2	0	-5	6.0*	12	-1	-17
Cc1cccc(C(=O)Nc2ccc3nc(N4CCCCC4)cc(C)c3c2)c1	0	-7	5.8*	-8	0	8
FC(F)(F)c1nnc2c3ccccc3c(NC3CC3)nn12	0	1	7.3*	6	0	8
N#Cc1nc(N2CCCCC2)nc(N2CCCCC2)n1	0	1	-1	-2	x	x
CNC(=O)c1cc(F)c(F)cc1Nc1cc(Nc2ccc(N3CCOCC3)cc2OC)ncc1C(F)(F)F	0	6	0	-1	x	x
O=C(O)c1c(Cl)nc(Cl)c([N+](=O)[O-])c1Cl	0	15	0	6	x	x
COc1cc(NC(=O)c2nn3c(c2Cl)NC(c2ccccc2)CC3C(F)(F)F)cc([N+](=O)[O-])c1 (stereo unspecified)	0	-10	1	-9	x	x
CCOc1ccc(NC(=O)COc2c(C)cccc2C)cc1	0	31	0	-23	x	x
Cc1cc(C)cc(NC(=O)c2ccc3c(=O)n(Cc4cccc(Br)c4)c(=S)[nH]c3c2)c1	0	-1	-1	14	x	x
COc1ccc(CN2CCN(Cc3cc(OC)c4c(c3)OCO4)CC2)c(OC)c1	0	17	-2	30	x	x
COCCCNC(=O)c1ccc2c(c1)NC(=O)/C(=C\c1ccc(OC)cc1)S2	0	6	7.2*	-1	0	0
